Source: PubChem (National Center for Advancing Translational Sciences (NCATS))
Lassa entry: inhibitors of Lassa virus binding or entry into cells. Lassa virus pseudotyped entry inhibition, cell-based qHTS. AID 720533. 18,000 compounds, 4.1% hits. Potency, µM (titrated, usually from 49.2 µM), for the others: at the top dose activity change, negative = inhibition, actives largely listed as inhibitors
Marburg entry: blocks Marburg virus binding or cell entry. Marburg virus pseudotype entry/binding inhibition, cell-based. Potency, µM (series often up to 49.2 µM), without a hit: top-dose activity change, negative = inhibition, actives largely listed as inhibitors. 18,000 compounds, 6.5% hits
* marks the source's active call; other numbers are inactive results; u = inconclusive; x = no result given; ! = repeats disagree; [ ] = dose if it differs, or a comment. An excerpt weighted towards active compounds, which were near 7.1% of everything screened. Calls come from the whole dose curve; tested in HEK293 cells. % is set by controls: 0 for no effect and ±100 for the full control effect; potency is the fitted concentration of half-maximal effect.

SMILES	Lassa entry	Marburg entry
O=C(OCc1cn([C@H]2C[C@H](c3ccc(Cl)cc3)N(Cc3cccs3)C[C@H]2O)nn1)c1ccccc1	-23%	u
COC(=O)/C=C\c1cc(O)ccc1O	25µM*	10µM*
CCC1(C2CCN(Cc3ccccc3Cl)CC2)NC(=O)N(CC2COc3ccccc3O2)C1=O (configuration not stated)	-9%	u
C[N+](C)(C)CC#CCOC(=O)Nc1cccc(Cl)c1	-13%	3%
C=C(CCN1C=C(C(=O)OCC)C(c2ccccc2)NC1=O)c1ccc(Cl)cc1 (configuration not stated)	-4%[8.59 µM]	14%[8.59 µM]
COC(=O)c1ccc(CN2C(=O)C3(CC(C)=C[C@@H](C)O3)c3c(Br)cccc32)cc1 (some centres not stated)	-7%[8.59 µM]	26%[8.59 µM]
C[C@H]1N[S+](=O)([O-])c2cccc(Cl)c2O[C@H]1c1ccccc1	-11%	-21%
CN(C)CCN1C(=O)c2ccccc2N(C)c2ccccc21	u	35µM*!
CSc1ccc(COCC[C@@H]2C[C@H]3C=CCOP(=O)(O2)O3)cc1	2%	-22%
CCN1C(=NCc2ccccc2)NC(c2cccc(C(F)(F)F)c2)C(C(=O)OC)=C1C (configuration not stated)	17%[8.59 µM]	u
CC1(C)C(=O)NC2=C1C(=O)C(=O)c1ccccc12	13µM*	4µM*
COC1C(O)CC(=O)OC(C)C/C=C/C=C/[C@@H](OC2CCC(N(C)C)C(C)O2)C(C)C[C@@H](CC=O)[C@@H]1O[C@H]1OC(C)[C@H](O[C@@H]2C[C@@](C)(O)C(O)C(C)O2)C(N(C)C)C1O (some centres not stated)	-20%	6.3µM*
COc1cccc(COc2cc(-n3cnc4ccccc43)sc2C(N)=O)c1	u	13µM*
NS(=O)(=O)c1cccc(Nc2cc(-c3ccc(F)cc3)[nH]n2)c1	22%	36%
O=C(C=Cc1ccccc1)Nc1cccc(C(=O)NCc2ccccc2)c1	16%	20%
COCCOC(=O)C1=C(C)NC(C)=C(C(=O)OC(C)C)[C@H]1c1cccc([N+](=O)[O-])c1	-6%[17.8 µM]	-2%[17.8 µM]
CC(CN(C)C)CN1c2ccccc2S(=O)(=O)c2ccccc21 (configuration not stated)	-5%	u
CN(C)c1ccc(-c2nc(N(C)C)c3ccccc3n2)cc1	-7%	11µM*
CCNC(C)Cc1cccc(C(F)(F)F)c1 (configuration not stated)	2%	11%
O=C1CCCC=C1C(O)COCc1ccccc1 (configuration not stated)	-25%[8.59 µM]	3%[8.59 µM]
CC1=C[C@@H](COCc2ccccc2)O[C@@]2(C1)C(=O)Nc1cccc(Br)c12	-12%[8.59 µM]	9%[8.59 µM]
CCC(=O)c1ccc(O)cc1	-4%	17%
COC1(CS(=O)c2ccccc2)CCN(CCc2c[nH]c3ccc(F)cc23)CC1 (configuration not stated)	-13%	16µM*
COc1ccc(O[C@H]2C=C[C@@H](c3ccccc3)O[C@H]2COC(=O)CCC(C)=NOCC[C@@H]2C=C[C@H](OC(C)=O)[C@@H](COC(C)=O)O2)cc1	5%[8.59 µM]	33%[8.59 µM]
CCOC(=O)CCN1C(=O)[C@@H]2[C@H]3[C@H](O)[C@H](O)CC(=NNC(=O)OCc4ccccc4)[C@@H]3CC[C@H]2C1=O	x	29%[8.59 µM]
SMILES	Lassa entry	Marburg entry
N[C@H](Cc1ccc(O)cc1)C(=O)O	6%	9%
CC1(C)CN(Cc2ccccc2)C(=O)[C@@H]1CC(=O)Nc1ccccc1	x	16%
CN1CCN(CCCN2c3ccccc3Sc3ccccc32)CC1	u	14µM*
Cc1cc(C)cc(CO[C@H]2C=C[C@@H](c3ccccc3)O[C@H]2CO)c1	-11%[8.59 µM]	-24%[8.59 µM]
C[C@]12CC[C@@H]3c4ccc(O)cc4CC[C@H]3[C@@H]1CCC2=O	32µM*!	16%
CSc1ccc2c(c1)[C@H](N1CCN(C)CC1)Cc1ccccc1S2	28µM*!	11µM*
CCCCc1c(O)n(-c2ccccc2)[nH]c1=O	10µM*	-2%
CC1=CC[C@@H](COc2ccccc2)O[C@@]2(C1)C(=O)N(CC1CC1)c1ccccc12	6%[8.59 µM]	20%[8.59 µM]
CON=C1C[C@]2(C[C@@H]3C[C@@H](C/C=C(\C)C[C@@H](C)/C=C/C=C4\CO[C@@H]5[C@H](O)C(C)=C[C@@H](C(=O)O3)[C@]45O)O2)O[C@H](/C(C)=C/C(C)C)[C@H]1C	32µM*	28µM*
C[C@@H]1N[S+](=O)([O-])c2ccc(F)cc2O[C@H]1c1ccccc1	9%	u
Cc1cnc(-n2ncc(C(=O)NCCCc3ccncc3)c2C)nc1-c1ccc(F)cc1	-12%	20µM*
COc1ccc(-c2[nH]ncc2CN2CCOc3c(cc(-c4cccc(OC)n4)cc3OC)C2)cc1	-12%	-3%
O=P12OCC=C[C@H](C[C@H](CC3C#C3)O1)O2	x	74%
O=[N+]([O-])c1ccc(-c2nc(-c3ccc(F)cc3)c(-c3ccncc3)[nH]2)cc1	-16%	11µM*
Cc1c(C(=O)NCCc2ccccn2)cnn1-c1nccc(-c2cccs2)n1	2%	9%
CC[n+]1c(-c2ccccc2)c2cc(N)ccc2c2ccc(N)cc21	u	8.9µM*
CC12C=C(C=CCCc3ccco3)C(C)(C1)C(CCc1ccco1)CC2=O (configuration not stated)	9%[8.59 µM]	-6%[8.59 µM]
COC1C(O)C(C)O[C@@H](OC2CC[C@@]3(C)C4CC[C@]5(C)C(C6=CC(=O)OC6)CC[C@@]5(O)C4CC[C@@H]3C2)C1O (some centres not stated)	0.1µM*	0.079µM*
CC[C@@H]1CN2CCc3cc(OC)c(OC)cc3[C@@H]2C[C@@H]1C[C@H]1NCCc2cc(OC)c(OC)cc21	5.6e-05µM*	u
C=CCN=C1NC(c2cccc(F)c2)C(C(=O)OC)=C(C)N1Cc1ccccc1 (configuration not stated)	-15%[8.59 µM]	u
CC(=O)N1CCC[C@H]1C(=O)NCC1Cc2cc(Cl)cc(-c3ccc4[nH]ccc4c3)c2O1 (some centres not stated)	-8%	-24%
COc1ccc([C@]23Cc4ccccc4[C@H](O2)C2=C(CC(C)(C)CC2=O)O3)cc1	-3%[8.59 µM]	6%[8.59 µM]
C[C@H]1[C@@H](c2ccccc2)Oc2c(Cl)cccc2S(=O)(=O)N1Cc1ccc(F)cc1F	9%	u
O=C(O)CCC(=O)c1ccc(-c2ccccc2)cc1	11%[17.8 µM]	0.1µM*!
N#Cc1ccc2c(c1)N(CCCN1CCC(O)CC1)c1ccccc1S2	-9%	20µM*
Nc1nc(NCC2CCC(CNS(=O)(=O)c3cccc4ccccc34)CC2)nc2ccccc12 (configuration not stated)	u	11µM*
C=CC(=O)N1[C@H](C(=O)OCC)CSCCS1(=O)=O	5%	-8%
COc1c(C(N)=O)cc(-c2ccc(Cl)cc2)cc1-c1ccc(S(N)(=O)=O)cc1	u	-50%
